Assay outcomes as filed in PubChem.
Hits are enriched below; roughly 1.9% of the tested compounds scored in any of these assays.
LDHA block = blocks human lactate dehydrogenase A; purified LDHA, NADH/diaphorase-resazurin fluorescence; hits give low values; activity change, % (values are at about 110 or 230 µM); 0.15% of 480,000 active; AID 1347041; in the data active = activity change below about -30%; inconclusive = mostly about -25% to -30%;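 note: plate controls were DMSO wells for no effect and wells without enzyme for full effect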
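Human LDH5 (2 nM) was incubated with 0.06 mM NADH and 0.2 mM pyruvate for 5 min at room temperature in Tris pH 7.4. Remaining NADH was coupled through diaphorase/resazurin, and resorufin fluorescence was read at 0 and 20 min.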
TDP-43 yeast inh = rescues yeast growth from TDP-43 toxicity. 1.8% of 410,000 active. Potency, µM (top dose mostly 46.1 µM), for the others: at the highest dose growth rescue (activation), most hits filed as activators. TDP-43 expressing yeast growth rescue, BacTiter-Glo, 24 h. AID 652104; note: potency is the fitted concentration of half-maximal effect; % of control where 0% means no effect; nearly all actives have a fitted effect of over 50% in size
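Growth rescue of TDP-43-toxic yeast measured as ATP luminescence (BacTiter-Glo). Cells grown to mid-log in raffinose, induced in galactose at OD600=0.02, exposed to compound 24 hr at 30 deg C.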
PTHR1 agonist = agonists of human PTHR1 parathyroid hormone receptor | Q03431 | HEK293 GP2 PTHR1 cells, GloSensor cAMP luminescence, 1 h | Potency, µM (series often up to 115 µM), without a hit: at the top dose activation, most hits filed as activators | 0.075% of 410,000 active; note: potency is the fitted concentration of half-maximal effect; nearly all actives have a fitted effect of over 55% in size
Target sequence (Q03431 whole entry, looked up): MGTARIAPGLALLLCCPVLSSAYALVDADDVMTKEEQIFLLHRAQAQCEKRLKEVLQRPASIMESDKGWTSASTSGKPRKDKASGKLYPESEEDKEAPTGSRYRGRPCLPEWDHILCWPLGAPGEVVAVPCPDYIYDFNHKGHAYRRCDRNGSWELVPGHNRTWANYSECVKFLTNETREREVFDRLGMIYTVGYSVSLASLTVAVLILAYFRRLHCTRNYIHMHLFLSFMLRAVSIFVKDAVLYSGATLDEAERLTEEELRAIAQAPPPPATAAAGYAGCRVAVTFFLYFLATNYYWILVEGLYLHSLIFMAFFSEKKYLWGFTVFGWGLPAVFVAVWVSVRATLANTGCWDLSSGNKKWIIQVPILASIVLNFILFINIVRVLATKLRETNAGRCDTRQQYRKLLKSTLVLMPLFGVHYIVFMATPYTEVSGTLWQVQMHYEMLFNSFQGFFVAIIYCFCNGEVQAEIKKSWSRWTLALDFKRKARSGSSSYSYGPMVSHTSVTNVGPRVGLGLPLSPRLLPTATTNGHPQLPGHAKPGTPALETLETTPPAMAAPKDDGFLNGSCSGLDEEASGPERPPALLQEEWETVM
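HEK-293-derived GP2 cells expressing PTHR1 and a GloSensor cAMP reporter, 3,000/well, plated overnight, given luciferin plus IBMX (each 0.5 mM as added) for 1 h at 37 °C, then compound for 1 h at 37 °C. Luminescence was read after 15 min at room temperature.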
aSyn yeast inh = inhibitors of alpha-synuclein toxicity in yeast; Yeast expressing alpha-synuclein, growth rescue, BacTiter-Glo, 24 h; Potency, µM (series often up to 46.1 µM), for inactives: at the highest dose growth rescue (activation), actives largely listed as activators; 0.14% of 370,000 active; AID 652106; note: potency is the fitted concentration of half-maximal effect; % of control where 0% means no effect; nearly all actives have a fitted effect of over 65% in size
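Readout is rescue of growth in alpha-synuclein-expressing yeast, so inhibitors of toxicity appear as activators. Growth after 24 hr at 30 deg C in galactose medium is quantified by luminescence.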
FUS yeast rescue = rescues growth of FUS-expressing yeast. S. cerevisiae FUS-expressing, growth rescue, OD600, 24 h. Potency, µM (titrated, usually from 76.6 µM), most hits filed as activators. 0.24% of 390,000 active. AID 1347120;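 note: potency is the fitted concentration of half-maximal effect; plate controls were DMSO vehicle for no effect and reference control for full effect; nearly all actives have a fitted effect of over 55% in size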
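Toxicity suppression screen in FUS-yeast. Cells induced with 2% galactose, starting OD 0.005, treated 24hr at 30C with compounds at multiple final concentrations; growth by OD600.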
Abeta yeast res = restores growth of yeast expressing A-beta42 peptide; yeast expressing A-beta42, growth rescue, OD600, 48 h; response scale: 0% DMSO, 100% iron-clioquinol control; Potency, µM (series often up to 46.1 µM), actives largely listed as activators; 0.063% of 410,000 active; AID 1347071; note: potency is the fitted concentration of half-maximal effect; nearly all actives have a fitted effect of over 55% in size
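Yeast A-beta toxicity model in growth medium with pinned compounds, 48 h at 30 C; growth read as absorbance at 600 nm. Normalized to FeCl3/clioquinol equimolar mix (positive) and DMSO (negative).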
* = called active by the depositor; [ ] = dose if it differs, or a comment. Unless noted, calls come from the whole dose curve; as a rule, active = well fitted curve in the direction sought with a large enough effect; inconclusive = small, poorly fitted or top-dose-only effect, or another doubt; inactive = no such curve, though single readings can be large; an effect the other way counts as inactive or inconclusive.

Screening CCc1ccc2nc(N3CCN(C(=O)c4ccco4)CC3)sc2c1 returned LDHA block -3, TDP-43 yeast inh 14µM*, PTHR1 agonist -28%, FUS yeast rescue inconclusive and Abeta yeast res inactive.
Screening CCc1ccc(-c2cc(C)no2)cc1S(=O)(=O)NCCc1ccccc1 returned LDHA block -3, TDP-43 yeast inh 13µM*, PTHR1 agonist -15%, aSyn yeast inh 22%, FUS yeast rescue inactive and Abeta yeast res inactive.
CCCOc1ccc(S(=O)(=O)NCCO)cc1 was read as LDHA block 0.
Screening CC(C)Oc1ccc(C(=O)O)c(C(=O)O)c1 returned LDHA block 3, TDP-43 yeast inh -20%, PTHR1 agonist inactive, aSyn yeast inh 1%, FUS yeast rescue inactive and Abeta yeast res inactive.
For COC(=O)[C@]12C[C@H](CC(=O)N3CCC(c4ccccc4)CC3)C(=O)N(Cc3cccc4ccccc34)C1=C[C@H](C(C)(C)C)O[C@@H]2C the results were FUS yeast rescue inactive.
For CCOc1ccccc1NC(=O)CSc1nc2ccccc2nc1Cc1ccc(C)cc1 the results were LDHA block -2, TDP-43 yeast inh 25µM*, PTHR1 agonist inactive, FUS yeast rescue inactive and Abeta yeast res inactive.
O=C(NC(=S)NC1CCCc2ccccc21)c1ccco1 (stereo not given) was read as LDHA block 1, TDP-43 yeast inh inconclusive, PTHR1 agonist -21%, aSyn yeast inh -11%, FUS yeast rescue inactive and Abeta yeast res 11µM*.
For CCc1cc2cc3c(cc2nc1SCC(=O)N1CCN(C(=O)c2ccco2)CC1)OCO3 the results were LDHA block -2, TDP-43 yeast inh 9%, PTHR1 agonist -6%, aSyn yeast inh 4%, FUS yeast rescue inactive and Abeta yeast res inactive.
O=C(Nc1nnc(C2CC2)o1)c1ccc(S(=O)(=O)N2CCc3ccccc3C2)cc1 was read as LDHA block 5, TDP-43 yeast inh 16µM*, PTHR1 agonist -12%, aSyn yeast inh 18µM*, FUS yeast rescue inactive and Abeta yeast res inactive.
`COc1ccccc1C(C[N+](=O)[O-])c1c[nH]c2ccccc12` (stereo not given) gave LDHA block -10, TDP-43 yeast inh 20µM*, PTHR1 agonist inactive, aSyn yeast inh inconclusive, FUS yeast rescue inactive and Abeta yeast res inactive.
CCCCCCCNC(=O)C1(CC2CC(c3ccc(Cl)cc3)=NO2)CCN(C(=O)CCCCCBr)CC1 (stereo not given) was read as LDHA block 11, TDP-43 yeast inh -3%, PTHR1 agonist -36%, aSyn yeast inh -5%, FUS yeast rescue 32µM* and Abeta yeast res inactive.
Cc1csc(NC(=O)c2ccc(COc3ccccc3)o2)n1 was read as LDHA block 1, TDP-43 yeast inh 22µM*, PTHR1 agonist -12%, aSyn yeast inh 0%, FUS yeast rescue inactive and Abeta yeast res inactive.
`O=C(NC(=S)Nc1ccccc1N1CCCC1)c1cccs1` gave LDHA block 1, TDP-43 yeast inh inconclusive, PTHR1 agonist -20%, aSyn yeast inh 0%, FUS yeast rescue inactive and Abeta yeast res 11µM*.
Screening CCN(CC(=O)Nc1cc(C)c(Cl)cc1OC)CC(=O)NC1CCS(=O)(=O)C1 (stereo not given) returned LDHA block -1, TDP-43 yeast inh 3%, PTHR1 agonist -7%, aSyn yeast inh -9%, FUS yeast rescue inactive and Abeta yeast res inactive.
